# Assay results as given in PubChem BioAssay (NCATS).
# Records with an inconclusive call do not appear. A call without a number means that no potency is given here. Activity calls are given as the source filed them. Calls follow the shape of the dose curve; as a rule, active = well fitted curve in the direction sought with a large enough effect; inconclusive = small, poorly fitted or top-dose-only effect, or another doubt; inactive = no such curve, though single readings can be large; an effect the other way counts as inactive or inconclusive.
# Key:
# [1] = Primary qHTS for inhibitors of nuclear receptor binding SET domain protein 2 (NSD2) in an isogenic RCH-ACV NSD2 p.E1099K mutant (9B) (AID 1645876)
# [2] = Primary qHTS for inhibitors of nuclear receptor binding SET domain protein 2 (NSD2) in an RCH-ACV wild type WT cells (2C) (AID 1645877)
# Also: nearly all actives have a fitted effect of over 70% in size.
Structure (SMILES),Potency [1],Potency [2],"activity change, negative = viability loss [1]","activity change, negative = cell killing [2]"
COc1cc(C2c3cc(O)c(OC)cc3CC(CO)C2CO)ccc1O (stereo not drawn),inactive,inactive,,
OCC1=CC[C@@H]2C=CO[C@@H](O[C@@H]3O[C@H](CO)[C@@H](O)[C@H](O)[C@H]3O)[C@H]12,inactive,inactive,,
CN[C@@H]1[C@@H](O)[C@@H](O[C@@H]2[C@@H](O)[C@H](O[C@H]3O[C@H](CN)[C@@H](O)[C@H](O)[C@H]3O)[C@@H](N)C[C@H]2NC(=O)[C@@H](O)CN)OC[C@]1(C)O,inactive,inactive,,
C[C@]1(O)CC[C@@H]2C(C(=O)O)=CO[C@@H](O[C@@H]3O[C@H](COC(=O)c4ccc(O)cc4)[C@@H](O)[C@H](O)[C@H]3O)[C@@H]21,inactive,inactive,,
OC1COC(OCC2OC(OCCc3ccccc3)C(O)C(O)C2O)C(O)C1O (stereo not drawn),inactive,inactive,,
Cn1ccnc1CCOC(c1cc2nccc(C(=O)O)c2[nH]1)c1ccccc1Cl (stereo not drawn),inactive,inactive,,
CC1CCC2(O1)C(C)(C)CC(O[C@@H]1O[C@H](CO[C@@H]3OC[C@](O)(CO)[C@H]3O)[C@@H](O)[C@H](O)[C@H]1O)CC2(C)O (stereo partly drawn),inactive,inactive,,
CC(=O)O[C@H]1CC[C@@]2(CI)C(=CC[C@@H]3[C@@H]2CC[C@]2(C)[C@@H]([C@H](C)CCCC(C)C)CC[C@@H]32)C1,,,-4.5% [at 9.23 µM] (inactive),-14% [at 9.23 µM] (inactive)
COC1=CC(=O)C[C@@H](C)[C@]12Oc1cc(OC)cc(OC)c1C2=O,inactive,inactive,,
CC1CC(O)C2(C)C(C(=O)O)=CCCC2C1(C)CCc1ccoc1 (stereo not drawn),inactive,inactive,,
CCC(C)/C=C(C)/C=C/C1=CC2=C(Cl)C(=O)C(C)(OC(C)=O)C(=O)C2=CN1C1CCCCN(C(CCC(N)=O)C(=O)O)C1=O (stereo not drawn),inactive,inactive,,
C[C@@H]1C[C@H](O[C@@H]2O[C@H](CO[C@@H]3OC[C@](O)(CO)[C@H]3O)[C@@H](O)[C@H](O)[C@H]2O)CC(C)(C)[C@H]1/C=C/[C@@H](C)O,inactive,inactive,,
CC(C)CC(=O)O[C@@H]1OC=C(CO[C@@H]2O[C@H](CO[C@@H]3O[C@H](CO)[C@@H](O)[C@H](O)[C@H]3O)[C@@H](O)[C@H](O)[C@H]2O)[C@H]2C[C@H](O)[C@@H](CO)[C@@H]12,inactive,inactive,,
C/C1=C\C[C@H](O[C@@H]2O[C@H](CO)[C@@H](O)[C@H](O)[C@H]2O)/C(C)=C/[C@H]2OC(=O)[C@H](C)[C@@H]2CC1,inactive,inactive,,
C=C1CCC2C(C)(C)CC(=O)CC2(C)C1CCC(C)CCOC(C)=O (stereo not drawn),inactive,inactive,,
OCc1ccccc1O[C@@H]1O[C@H](CO)[C@@H](O)[C@H](O)[C@H]1O,inactive,inactive,,
N#Cc1ccnc(N2C(=O)CC[C@H]2C(=O)N(c2cncc(F)c2)[C@H](C(=O)NC2CC(F)(F)C2)c2ccccc2Cl)c1,inactive,inactive,,
COC(=O)C1=CO[C@@H](O[C@@H]2O[C@H](COC(=O)/C=C/c3cc(OC)c(O)c(OC)c3)[C@@H](O)[C@H](O)[C@H]2O)[C@@H]2C(CO)=CC[C@H]12,inactive,inactive,,
CC(C)(O)/C=C1/C(=O)C(C)(C)C(=O)C(C)(C)C1(O)O[C@@H]1O[C@H](COC(=O)c2cc(O)c(O)c(O)c2)[C@@H](O)[C@H](O)[C@H]1O (stereo partly drawn),inactive,inactive,,
CCNC(=O)[C@@H]1CCCN1C(=O)[C@H](CCCN=C(N)N)NC(=O)[C@H](CC(C)C)NC(=O)[C@@H](C)NC(=O)[C@H](Cc1ccc(O)cc1)NC(=O)[C@H](CO)NC(=O)[C@H](Cc1c[nH]c2ccccc12)NC(=O)[C@H](Cc1cnc[nH]1)NC(=O)[C@@H]1CCC(=O)N1,inactive,inactive,,
CC(C)=CCC/C(C)=C/CC/C(C)=C/CC[C@]1(C)CCc2cc(O)cc(C)c2O1,inactive,inactive,,
CC1(C)CC[C@]2(C(=O)O)CC[C@]3(C)C(=CCC4[C@@]5(C)CC[C@H](O[C@@H]6O[C@H](C(=O)O)[C@@H](O)[C@H](O)[C@H]6O)C(C)(CO)C5CC[C@]43C)C2C1 (stereo partly drawn),inactive,inactive,,
C/C=C(\C)C(=O)O[C@@H](C)[C@H]1CC[C@]2(O)C3CCC4C[C@@H](OC5CC(OC)C(OC6CC(OC)C(OC7CC(OC)C(OC8OC(C)C(OC9OC(CO)C(O)C(O)C9O)C(OC)C8O)C(C)O7)C(C)O6)C(C)O5)CC[C@]4(C)C3[C@H](O)[C@@H](O)[C@]12C (stereo partly drawn),,,-6.35% [at 9.23 µM] (inactive),-1.09% [at 9.23 µM] (inactive)
C=C1CCC2C(C)(C)C(O)CCC2(C)C1CCC(C)CCOC(=O)CCC(=O)O (stereo not drawn),inactive,inactive,,
